The values that follow come from article PMC8384837, “Expanding the binding specificity for RNA recognition by a PUF domain”.

Where a chain is given by its changes, count along the chain named.

Holding throughout (experiment): yeast three-hybrid, YBZ-1, SC-Leu-His + 0.5 mM 3-AT, 4 days
What all share (settings): tags: N-Gal4 AD-HA kept; label: inside an RPR1-promoter hybrid RNA with tandem MS2 sites; ssRNA

The target in one test is PUM1 PUF domain R7-KHQ (Homo sapiens, UniProt Q14671 828-1176, S1079K;N1080H;E1083Q). Summed up: (§1)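 Pumilio-1 PUF domain libraries, randomized at the three base-contacting residues of each repeat, were co-expressed with matching RNA elements from a centromeric plasmid in strain YBZ-1, which carries a LexA–MS2 coat fusion and a HIS3 reporter. Transformants grew for four days on SC-Leu (input) or on SC-Leu-His + 0.5 mM 3-AT (selection), and the repeat regions were PCR-amplified and Illumina-sequenced. The interaction score is the log change in variant frequency from input to selection. That logarithm is base 2, with a pseudocount of 1 where a variant was absent.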

The target in another test is PUM1 PUF domain R4-GYP (Homo sapiens, UniProt Q14671 828-1176, N971G;H972Y;Q975P). The essentials: as §1
Another test deals with T1, PUM1 PUF domain R6-FWS (Homo sapiens, UniProt Q14671 828-1176, N1043F;Y1044W;Q1047S).
T1 sequence: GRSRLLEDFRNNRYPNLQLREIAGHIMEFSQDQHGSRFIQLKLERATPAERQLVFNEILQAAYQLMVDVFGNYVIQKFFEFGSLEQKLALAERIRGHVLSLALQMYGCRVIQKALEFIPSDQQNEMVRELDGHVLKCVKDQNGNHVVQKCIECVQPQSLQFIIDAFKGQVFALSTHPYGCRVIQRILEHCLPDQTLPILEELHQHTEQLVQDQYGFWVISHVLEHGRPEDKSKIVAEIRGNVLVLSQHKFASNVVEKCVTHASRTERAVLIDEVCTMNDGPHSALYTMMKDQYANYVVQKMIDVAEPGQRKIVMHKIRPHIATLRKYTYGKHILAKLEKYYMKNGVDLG
Summed up:
as §1

Another test has as its target T2, PUM1 PUF domain R6-LYA (Homo sapiens, UniProt Q14671 828-1176, N1043L;Q1047A).
T2 sequence: T1 sequence with F216L, W217Y, S220A
Summed up:
as §1

A further test deals with PUM1 PUF domain R8-NWH (Homo sapiens, UniProt Q14671 828-1176, Y1123W;Q1126H). Summed up:
as §1

The target in a further test is PUM1 PUF domain R4-TAQ (Homo sapiens, UniProt Q14671 828-1176, N971T;H972A). Summed up: as §1
The target of the next test is PUM1 PUF domain R8-RCR (Homo sapiens, UniProt Q14671 828-1176, N1122R;Y1123C;Q1126R). Summed up:
as §1

In a further test the target is PUM1 PUF domain R3-GPV (Homo sapiens, UniProt Q14671 828-1176, C935G;R936P;Q939V). The essentials:
as §1

In another test the target is PUM1 PUF domain R8-RYR (Homo sapiens, UniProt Q14671 828-1176, N1122R;Q1126R). The essentials: as §1
The target of a further test is PUM1 PUF domain R8-DYR (Homo sapiens, UniProt Q14671 828-1176, N1122D;Q1126R). Summed up: as §1
Another test addresses PUM1 PUF domain R3-VRH (Homo sapiens, UniProt Q14671 828-1176, C935V;Q939H). The essentials: as §1
For a further test, the target named is PUM1 PUF domain R3-LWI (Homo sapiens, UniProt Q14671 828-1176, C935L;R936W;Q939I). Summed up: as §1
The target in the next test is PUM1 PUF domain R3-SSD (Homo sapiens, UniProt Q14671 828-1176, C935S;R936S;Q939D). The essentials:
as §1

In the next test the target is PUM1 PUF domain R1-RMS (Homo sapiens, UniProt Q14671 828-1176, S863R;R864M;Q867S). The essentials:
as §1

The target in the next test is PUM1 PUF domain R1-LKR (Homo sapiens, UniProt Q14671 828-1176, S863L;R864K;Q867R). Summed up:
as §1

The target in a further test is PUM1 PUF domain R1-GPK (Homo sapiens, UniProt Q14671 828-1176, S863G;R864P;Q867K). The essentials:
as §1

The next test addresses PUM1 PUF domain R1-KFV (Homo sapiens, UniProt Q14671 828-1176, S863K;R864F;Q867V). The essentials:
as §1

For another test, the target named is PUM1 PUF domain R8-HFL (Homo sapiens, UniProt Q14671 828-1176, N1122H;Y1123F;Q1126L). The essentials: as §1
For the next test, the target named is PUM1 PUF domain R8-KRH (Homo sapiens, UniProt Q14671 828-1176, N1122K;Y1123R;Q1126H). The essentials: as §1
A further test deals with PUM1 PUF domain R3-WYA (Homo sapiens, UniProt Q14671 828-1176, C935W;R936Y;Q939A). The essentials: as §1

Consider “GGCUAGAACUAGUGGAUCCCCCGGCGCCCGGCGGCUCGAGCCCGGGUAAGUUUAAAUAGUCUGCAUGCCGCCGGGCGCCAUGCCUGCAGGUCGACUCUAGAAAACAUG”, for which, in the test with PUM1 PUF domain R7-KHQ, the binding signal was 2.38 log2 enrichment (interaction score).
Regarding “GGCUAGAACUAGUGGAUCCCCCGGCGCCCGGCGGCUCGAGCCCGGGUAAGUGUACAUAGUCUGCAUGCCGCCGGGCGCCAUGCCUGCAGGUCGACUCUAGAAAACAUG”, in the test with PUM1 PUF domain R4-GYP, the binding signal was 5.39 log2 enrichment (interaction score).
In the case of “GGCUAGAACUAGUGGAUCCCCCGGCGCCCGGCGGCUCGAGCCCGGGUAAGUGAAAAUAGUCUGCAUGCCGCCGGGCGCCAUGCCUGCAGGUCGACUCUAGAAAACAUG”, the binding signal with PUM1 PUF domain R6-FWS is 4.06 log2 enrichment (interaction score); in the test with PUM1 PUF domain R6-LYA it was 1.91 log2 enrichment (interaction score).
With “GGCUAGAACUAGUGGAUCCCCCGGCGCCCGGCGGCUCGAGCCCGGGUAAGUGUAAAUAGUCUGCAUGCCGCCGGGCGCCAUGCCUGCAGGUCGACUCUAGAAAACAUG”, the binding signal was 2.75 log2 enrichment (interaction score) with PUM1 PUF domain R8-NWH; 0.74 log2 enrichment (interaction score) with PUM1 PUF domain R4-TAQ; 1.34 log2 enrichment (interaction score) in the test with PUM1 PUF domain R8-RCR; 2.08 log2 enrichment (interaction score) in the test with PUM1 PUF domain R3-GPV; 6.26 log2 enrichment (interaction score) in the test with PUM1 PUF domain R8-RYR; 2.58 log2 enrichment (interaction score) with PUM1 PUF domain R6-LYA. The binding signal in the test with PUM1 PUF domain R8-DYR was 0.87 log2 enrichment (interaction score); with PUM1 PUF domain R4-GYP, 5.1 log2 enrichment (interaction score); with PUM1 PUF domain R3-VRH, 4.55 log2 enrichment (interaction score).
Turning to “GGCUAGAACUAGUGGAUCCCCCGGCGCCCGGCGGCUCGAGCCCGGGUAAGUGUAAGUAGUCUGCAUGCCGCCGGGCGCCAUGCCUGCAGGUCGACUCUAGAAAACAUG”, the figures for the binding signal in the test with PUM1 PUF domain R3-LWI and in the test with PUM1 PUF domain R3-SSD were 3.8 log2 enrichment (interaction score) and 2.19 log2 enrichment (interaction score), respectively.
Turning to “GGCUAGAACUAGUGGAUCCCCCGGCGCCCGGCGGCUCGAGCCCGGGUAAGUGUAAAUCGUCUGCAUGCCGCCGGGCGCCAUGCCUGCAGGUCGACUCUAGAAAACAUG”, the binding signal in the test with PUM1 PUF domain R1-RMS is 3.18 log2 enrichment (interaction score); with PUM1 PUF domain R1-LKR it was 3.44 log2 enrichment (interaction score); with PUM1 PUF domain R1-GPK it was 4.33 log2 enrichment (interaction score).
As for “GGCUAGAACUAGUGGAUCCCCCGGCGCCCGGCGGCUCGAGCCCGGGUAAGUGUAAAUUGUCUGCAUGCCGCCGGGCGCCAUGCCUGCAGGUCGACUCUAGAAAACAUG”, the binding signal was 2.07 log2 enrichment (interaction score) with PUM1 PUF domain R1-RMS, 2.22 log2 enrichment (interaction score) with PUM1 PUF domain R1-LKR, 2.87 log2 enrichment (interaction score) in the test with PUM1 PUF domain R1-GPK and 3.92 log2 enrichment (interaction score) in the test with PUM1 PUF domain R1-KFV.
With “GGCUAGAACUAGUGGAUCCCCCGGCGCCCGGCGGCUCGAGCCCGGGUAAGCGUAAAUAGUCUGCAUGCCGCCGGGCGCCAUGCCUGCAGGUCGACUCUAGAAAACAUG”, the binding signal with PUM1 PUF domain R8-RCR was 3.19 log2 enrichment (interaction score); with PUM1 PUF domain R8-RYR, 7.21 log2 enrichment (interaction score); in the test with PUM1 PUF domain R8-HFL it was 2.79 log2 enrichment (interaction score); with PUM1 PUF domain R8-DYR, 3.04 log2 enrichment (interaction score); with PUM1 PUF domain R8-KRH, 2.93 log2 enrichment (interaction score).
Turning to “GGCUAGAACUAGUGGAUCCCCCGGCGCCCGGCGGCUCGAGCCCGGGUAAGUGUAAAUGGUCUGCAUGCCGCCGGGCGCCAUGCCUGCAGGUCGACUCUAGAAAACAUG”, the binding signal in the test with PUM1 PUF domain R1-GPK is 0.78 log2 enrichment (interaction score).
Consider “GGCUAGAACUAGUGGAUCCCCCGGCGCCCGGCGGCUCGAGCCCGGGUAAGUCUAAAUAGUCUGCAUGCCGCCGGGCGCCAUGCCUGCAGGUCGACUCUAGAAAACAUG”, for which, in the test with PUM1 PUF domain R7-KHQ, the binding signal is 4.15 log2 enrichment (interaction score).
“GGCUAGAACUAGUGGAUCCCCCGGCGCCCGGCGGCUCGAGCCCGGGUAAGUGUAUAUAGUCUGCAUGCCGCCGGGCGCCAUGCCUGCAGGUCGACUCUAGAAAACAUG”: the binding signal is 3.78 log2 enrichment (interaction score) with PUM1 PUF domain R4-TAQ and 7.06 log2 enrichment (interaction score) with PUM1 PUF domain R4-GYP.
As for “GGCUAGAACUAGUGGAUCCCCCGGCGCCCGGCGGCUCGAGCCCGGGUAAGUGUAAUUAGUCUGCAUGCCGCCGGGCGCCAUGCCUGCAGGUCGACUCUAGAAAACAUG”, the binding signal with PUM1 PUF domain R3-WYA is 3.22 log2 enrichment (interaction score); with PUM1 PUF domain R3-GPV, 2.28 log2 enrichment (interaction score).
